Screening results: PubChem BioAssay, National Center for Advancing Translational Sciences (NCATS)
Only some compounds are listed: those with a hit (about 2.3% of all), similar ones and a draw of the others.
JMJD2E inh: JMJD2E (human) inhibition; AID 2147; B2RXH2; Potency, µM (titrated, usually from 57.1 µM), without a hit: at the top dose activity change, negative = inhibition, usual class: inhibitors; 1.6% of 230,000 active; JMJD2E catalytic domain, FDH-coupled NADH fluorescence (FDH is formaldehyde dehydrogenase);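 also: potency is read from the fitted curve at half-maximal effect; 0% = wells with enzyme and -100% = buffer wells without enzyme; nearly all actives have a fitted effect of over 50% in size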
Target sequence (B2RXH2 1-337 limits assumed): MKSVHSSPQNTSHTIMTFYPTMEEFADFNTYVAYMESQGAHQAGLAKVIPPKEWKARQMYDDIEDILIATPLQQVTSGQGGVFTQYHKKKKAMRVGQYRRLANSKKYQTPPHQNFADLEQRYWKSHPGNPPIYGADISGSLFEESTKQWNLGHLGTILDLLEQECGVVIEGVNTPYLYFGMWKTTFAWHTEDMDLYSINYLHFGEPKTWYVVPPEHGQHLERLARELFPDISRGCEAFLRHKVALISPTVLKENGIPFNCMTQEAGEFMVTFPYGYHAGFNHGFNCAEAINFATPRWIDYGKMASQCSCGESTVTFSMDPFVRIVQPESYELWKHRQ
RGS12 GoLoco inh: inhibitors of human Gai1-RGS12 GoLoco interaction (red fluorophore). 0.44% of 230,000 active. Gai1:RGS12 GoLoco peptide FP, rhodamine, 10 min. Potency, µM (series often up to 61.6 µM), without a hit: at the highest dose activity, negative = inhibition, usual class: inhibitors. P63096; active = well fitted inhibition curve with a large enough effect, not every such curve was filed as active; inactive = no such curve, though single readings can be large or run the other way; also: potency is read from the fitted curve at half-maximal effect; % is scaled to controls: 0 for no effect and ±100 for the full control effect; nearly all actives have a fitted effect of over 30% in size
VDR inh: blocks the human vitamin D receptor | P11473 | VDR-SRC2-3 peptide fluorescence polarization, 2 h | Potency, µM, for the others: max response, negative = inhibition, most hits filed as inhibitors | 0.93% of 400,000 active; also: potency is read from the fitted curve at half-maximal effect; % is scaled to controls: 0 for no effect and ±100 for the full control effect
Target sequence (P11473 whole entry, looked up): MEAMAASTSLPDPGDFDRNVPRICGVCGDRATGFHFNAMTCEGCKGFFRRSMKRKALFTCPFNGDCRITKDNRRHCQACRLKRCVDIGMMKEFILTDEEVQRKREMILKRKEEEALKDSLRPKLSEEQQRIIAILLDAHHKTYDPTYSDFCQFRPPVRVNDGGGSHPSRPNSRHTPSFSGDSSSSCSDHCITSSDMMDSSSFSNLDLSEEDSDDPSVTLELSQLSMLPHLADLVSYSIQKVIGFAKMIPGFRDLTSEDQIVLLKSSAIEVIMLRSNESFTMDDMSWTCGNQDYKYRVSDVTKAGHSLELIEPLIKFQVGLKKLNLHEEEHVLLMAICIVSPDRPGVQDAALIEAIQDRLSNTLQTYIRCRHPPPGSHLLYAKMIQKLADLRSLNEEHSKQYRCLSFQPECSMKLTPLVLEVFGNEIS
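Fluorescence polarization assay measuring small-molecule disruption of VDR binding to the coregulator peptide SRC2-3. Compounds were pin-transferred (23 nl) into the reagent mix and incubated 2 h at room temperature before reading.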
HTT aggregate: inhibitors of mutant huntingtin aggregate formation in PC12 cells. 1.1% of 220,000 active. PC12 HttQ103-GFP aggregates, Acumen cytometry, 40 h. Potency, µM (highest dose often 46.1 µM), inactives show at the top dose activity change, negative = inhibition, most hits filed as inhibitors; also: potency is read from the fitted curve at half-maximal effect; % is scaled to controls: 0 for no effect and ±100 for the full control effect; nearly all actives have a fitted effect of over 60% in size
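Compounds (qHTS titration) were added to PC12 cells expressing an ecdysone-driven HTT exon 1 Q103–GFP fusion after induction with 100 nM tebufenozide. Aggregate formation was measured as GFP objects in cell lysates.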
HTT ATP protect: protects HTT-Q103 PC12 cells, measured by ATP. AID 1471. Potency, µM (titrated, usually from 56.4 µM), without a hit: cytoprotection (ATP increase), most hits filed as activators. PC12 HTT-Q103 induced, cytoprotection, ATP luminescence, 40 h. 0.14% of 230,000 active; also: potency is read from the fitted curve at half-maximal effect; % of control where 0% means no effect; nearly all actives have a fitted effect of over 45% in size
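Rat PC12, Q103 Htt exon1-GFP fusion, ecdysone promoter; tebufenozide inducer 100 nM final; compound titration; qHTS, 1500 cells/well; ATPlite luminescent read.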
Coupling enz: coupling enzyme interference in Giardia aldolase counter-screen | coupling enzyme system counterscreen, AmpLite Red fluorescence | activity change, negative = inhibition, % at 58.2 µM, hits read low | 0.67% of 290,000 active | AID 2472; in the data active = activity change below about -30%; also: % is scaled to controls: 0 for no effect and ±100 for the full control effect
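Fluorescence at 525 nm excitation and 598 nm emission measured inhibition of the coupled detection system without aldolase. Compounds (at 57.5 uM final) were preincubated 10 min at room temperature with coupling enzyme reagent before a 20 min substrate/AmpLite Red step.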
Active calls of the source: *; ? = inconclusive; . = no result given; ! = a repeat was not active; [ ] = remark or other dose. Unless noted, calls follow the shape of the dose curve; as a rule, active = well fitted curve in the direction sought with a large enough effect; inconclusive = small, poorly fitted or top-dose-only effect, or another doubt; inactive = no such curve, though single readings can be large; an effect the other way counts as inactive or inconclusive.

SMILES | JMJD2E inh | RGS12 GoLoco inh | VDR inh | HTT aggregate | HTT ATP protect | Coupling enz
COC(=O)CCC(=O)OC1(C)C(=O)C2=CN(Cc3ccc(OC)cc3)C(c3ccc(OC)cc3)=CC2=C(Br)C1=O (centres undefined) | -23%[11.4 µM] | 26%[14.2 µM] | ? | . | 1%[10 µM] | -3
CC(NC(=O)C1CCN(C(=O)c2ccc(-n3ccc4ccccc43)s2)CC1)c1ccccc1 (centres undefined) | . | . | 8% | . | . | .
O=C(CC(=O)N/N=C/c1ccccc1)NCc1ccccc1 | 7% | 9% | 8% | . | . | -40*
COc1ccc(NS(=O)(=O)c2cccc(NC(=O)c3ccc(Cl)nc3)c2)cc1 | -3% | 2% | -11% | 2.5µM* | 14%[10 µM] | -4
CC1(c2ccc(Cl)cc2)NC(=O)N(CC(=O)Nc2cccnc2Cl)C1=O (centres undefined) | . | . | 0% | . | . | .
COc1ccc(OC)c(CC(=O)N2CCc3cc(OC)c(OC)cc3C2)c1 | . | . | 8% | . | . | 2
CCCCN(C(=O)c1ccc(-c2ccc([N+](=O)[O-])cc2)o1)c1c(N)n(CC(C)C)c(=O)[nH]c1=O | . | . | 32% | . | . | .
O=C(O)CN1C(=O)/C(=C/c2ccsc2)SC1=S | -14% | 15% | -7% | 13% | -15% | 13
Cc1nc(-c2ccccc2)sc1-c1ccc(SCC(=O)NCc2ccc(F)cc2)nn1 | . | . | 8% | . | . | .
Cc1ccc(/C=N/NC(=O)Cc2c[nH]c3ccccc23)c(C)c1 | 1% | 12% | 7% | 0% | 3% | -1
CCOC(=O)c1sc(NC(=O)C(C)Sc2nc(-c3ccccc3)cc(C(F)(F)F)n2)c(C(=O)OC)c1C (centres undefined) | . | . | 0% | . | . | .
Cc1ccc(N(CCC(=O)N2CCOCC2)S(=O)(=O)c2ccccc2)cc1 | . | . | -5% | . | . | .
COc1ccc(CCN2CCCn3c2nc2c3c(=O)n(C)c(=O)n2C)cc1OC | . | . | 14% | . | . | 0
CN(Cc1ccccc1Br)C(=O)CN1C(=O)NC2(CCCCCC2)C1=O | . | . | -17% | . | . | .
O=C(CSc1ncnc2scc(-c3ccc(Cl)cc3)c12)NCc1ccc2c(c1)OCO2 | 7% | 10% | 24% | -7% | 28%[10 µM] | -33*
COc1ccc(Cc2n[nH]c(=S)n(N)c2=O)cc1 | -2% | 4% | 8% | -16% | ? | -1
COC(=O)CCC(=O)OC1(C)C(=O)C=C2C=C(C3CC3)N(Cc3ccc4c(c3)OCO4)C=C2C1=O (centres undefined) | 16µM*! | 8%[14.2 µM] | 25% | -18%[9.22 µM] | -20%[10 µM] | -39*
Cc1c(CNC2CCCCC2)c(C(=O)O)c(C)n1Cc1c(F)cccc1Cl | . | . | 11% | . | . | .
COc1ccc(/C(C)=N/Nc2nc(C)c(C(C)=O)s2)cc1 | . | . | -1% | . | . | 0
CCOc1cc(C2C(C(=O)c3ccco3)=C(O)C(=O)N2CC2CCCO2)ccc1O (centres undefined) | . | . | -17% | . | . | -1
COC(=O)\C(C(C)=O)=C(/C=C/C=C/C=C/N(C)C)N(C)C | 22µM* | 142% | 5% | -28% | 0% | -11
COc1ccc(C(C[N+](=O)[O-])c2c(C)[nH]n(-c3ccccc3)c2=O)cc1 (centres undefined) | . | . | ? | . | . | -39*
COc1ccc(C(C2C(=O)CC(C)(C)CC2=O)C2C(=O)CC(C)(C)CC2=O)cc1 | -22% | 8% | 56µM* | -3%[9.22 µM] | -5%[10 µM] | 3
Brc1ccc2[nH]c3c(N4CCc5ccccc5C4)ncnc3c2c1 | 3.5µM* | 57% | 16% | ? | -39% | 3
CC(C)c1ccc(Nc2nnns2)cc1 | -8% | 8% | 79µM* | 21%[9.22 µM] | 25%[10 µM] | 0
SMILES | JMJD2E inh | RGS12 GoLoco inh | VDR inh | HTT aggregate | HTT ATP protect | Coupling enz
O=C1/C(=C/c2cccnc2)CC/C1=C\c1cccnc1 | 2% | 5% | -5% | 32% | 14% | 1
COc1cccc(NC(=S)/C(=C(\[O-])c2cc(C)n(-c3ccccc3F)c2C)[n+]2ccc(N(C)C)cc2)c1 | -4% | 12% | 2% | 13µM* | -78% | -4
CCOc1cc(N2CCOCC2)c(OCC)cc1NC(=O)c1ccc(C)cc1 | ? | -13% | -20% | -8% | -59% | -31*
COc1ccc(-n2c(N)c(C(=O)NCC3CCCO3)c3nc4ccccc4nc32)c(OC)c1 (centres undefined) | ? | 10% | -5% | -7%[9.22 µM] | -72% | -30*
CC(=O)OCc1ccco1 | . | 2% | . | . | -15% | .
c1cn(-c2ncnc3sc4c(c23)CCCC4)cn1 | ? | 3% | -13% | 11µM* | 20%[10 µM] | 9
CC(=O)c1cccc2c(O)c(C3=Nc4ccccc4C3=O)[nH]c12 | ? | 21% | 56µM* | 5% | -15%[1.9 µM] | -48*
CC(=O)OC1CC2C(C)(C)C(O)CC[C@@]2(C)C2CC[C@@]3(C)C(c4ccoc4)OC(=O)C4O[C@@]43[C@]12C (some centres undefined) | -9% | 2% | ? | . | . | 4
CC(C)CN1C=C2C(=O)C(C)(OC(=O)C3CCCC3)C(=O)C=C2C=C1c1ccsc1 (centres undefined) | 32µM*! | 0%[14.2 µM] | 3% | 20%[9.22 µM] | -2%[10 µM] | 1
CC(C)Nc1nc(C#N)nc(Nc2ccccc2)n1 | . | . | . | . | . | -4
O=C(Nc1ccc(OCC(=O)N2CCOCC2)cc1)c1cncc(Br)c1 | -6% | -3% | 0% | 11µM* | . | 1
COc1ccc([N+](=O)[O-])c(OC)c1C(=O)NC(=O)Nc1nc(C)cc(C)n1 | -1% | 11% | 12% | -8%[9.22 µM] | -23%[10 µM] | -8
O=C(CSCc1nc2cccnc2n1C1CCCCC1)NCc1cccc(Br)c1 | . | . | 11% | . | . | .
C[n+]1cccc(/C=N/NC(=O)CC23CC4CC(CC(C4)C2)C3)c1 | 6% | 4µM* | -1% | -25%[9.22 µM] | -11%[10 µM] | 2
CC(C)(S)[C@H](N)C(=O)O | -13% | -9%[14.2 µM] | . | . | -9%[10 µM] | 5
O=C(Cc1ccccc1)NN=Cc1ccccc1 | . | . | -6% | . | . | .
Clc1ccc(OCCSCc2nc3ccccc3[nH]2)cc1 | -5% | 33% | 14% | 7.1µM* | 14%[10 µM] | 4
O=C(CCc1nc2ccccc2c(=O)[nH]1)Nc1cc(Cl)ccc1N1CCCC1 | . | . | 11% | . | . | .
O=C1N/C(=C\c2ccc(O)cc2)C(=O)c2ccccc21 | -8% | 8% | ? | -8% | -1% | -31*
Cn1c[n+](C)cc1/C=N/O | 0% | 4µM* | -9% | 7% | 28% | 0
CCOc1ccc(N2C(=O)C(Cl)=C(N3CCOCC3)C2=O)cc1 | . | . | 28µM* | . | . | -1
Fc1ccc(Nc2ncncc2-c2ccoc2)cc1 | . | 7% | 32µM* | . | -31% | -1
O=c1c2ccccc2sn1-c1ccc(S(=O)(=O)N2CCCCC2)cc1 | . | . | -6% | . | 19%[10 µM] | .
Cc1nc2ccc(C(=O)N/N=C/c3cc([N+](=O)[O-])ccc3O)cc2[nH]1 | 35µM* | 16% | 12% | -8% | . | 1
COc1ccccc1C(=O)N1CCN(Cc2ccc3c(c2)OCO3)CC1 | -1% | 6% | -3% | 2.8µM* | 3%[10 µM] | 2
COc1ccc(-c2c([C@H]3[C@H]4C=CC[C@@H](C)[C@@H]4C(=O)N3Cc3ccccc3)ccc3ccccc23)cc1OC | ? | 4% | 1% | 20%[9.22 µM] | 6%[10 µM] | 1
Cc1cccc(C)c1NC(=O)CSCC(=O)O | 3% | 1% | -4% | 7% | 4% | 5
